# A selection: hits, their analogues and other compounds. The true share with any hit is near 6.6%.
# MPTP block: blocks calcium-induced mitochondrial swelling | isolated mouse mitochondria, Ca2+ swelling absorbance, 30 min | AID 602449 | inhibition, % at 10 µM | 360,000 compounds, 1.4% hits;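 active = inhibition of 50% or more, scaled per plate between neutral and stimulator controls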;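 note: 0% = DMSO wells given calcium and 100% = 1 mM EGTA wells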
# GRIN3A LBD mod: modulators (binders) of human NR3A ligand-binding domain; NR3A LBD differential scanning fluorimetry, Tm shift; 0% = protein alone, 100% = glycine-bound protein; Tm shift relative to glycine control, % at 25 µM; 340,000 compounds, 2.5% hits; AID 1259313;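 active = melting temperature shift of at least 10% of the positive control shift, at one fixed dose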
# Gli-Sufu antag: Gli-Sufu pathway antagonism | Sufu-KO-LIGHT fibroblasts, Gli luciferase reporter luminescence | inhibition, % at 5 µM | 340,000 compounds, 0.74% hits | AID 588413;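 active = inhibition above about 55%, limit read from the data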;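 note: 0% = DMSO-treated cells and 100% = wells with medium but no cells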
# CSC inhib: blocks cancer stem cells | cancer stem cell-like cells viability, luminescence | inhibition, % at 7.5 µM | 300,000 compounds, 1.1% hits | AID 2717; in the data active = inhibition above about 75%; inconclusive = no clear call, values can overlap the other calls; tested in HMLE shEcad cells
# Mdm2-MdmX inh: disrupts the human Mdm2-MdmX interaction. SaOS-2 split-luciferase Mdm2/MdmX complementation, luminescence. inhibition, % at 8 µM. 330,000 compounds, 3% hits;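 active = inhibition of at least 50% at 8 µM in the primary screen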
# Target sequence (O15151 whole entry, looked up): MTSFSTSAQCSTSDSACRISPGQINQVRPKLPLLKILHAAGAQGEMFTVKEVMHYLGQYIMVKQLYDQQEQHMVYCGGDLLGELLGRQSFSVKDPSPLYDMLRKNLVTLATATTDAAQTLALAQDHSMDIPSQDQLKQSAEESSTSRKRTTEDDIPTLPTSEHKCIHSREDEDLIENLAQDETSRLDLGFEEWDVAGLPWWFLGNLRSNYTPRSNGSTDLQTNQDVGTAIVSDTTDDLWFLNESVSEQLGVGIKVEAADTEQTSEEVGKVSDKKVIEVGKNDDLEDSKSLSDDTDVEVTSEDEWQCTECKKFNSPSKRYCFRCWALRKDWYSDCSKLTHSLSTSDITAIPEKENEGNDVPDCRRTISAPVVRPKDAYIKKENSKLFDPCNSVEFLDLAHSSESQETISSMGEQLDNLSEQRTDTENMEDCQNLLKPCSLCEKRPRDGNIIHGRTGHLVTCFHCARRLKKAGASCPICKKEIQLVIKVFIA
# Target sequence (Q00987 whole entry, looked up): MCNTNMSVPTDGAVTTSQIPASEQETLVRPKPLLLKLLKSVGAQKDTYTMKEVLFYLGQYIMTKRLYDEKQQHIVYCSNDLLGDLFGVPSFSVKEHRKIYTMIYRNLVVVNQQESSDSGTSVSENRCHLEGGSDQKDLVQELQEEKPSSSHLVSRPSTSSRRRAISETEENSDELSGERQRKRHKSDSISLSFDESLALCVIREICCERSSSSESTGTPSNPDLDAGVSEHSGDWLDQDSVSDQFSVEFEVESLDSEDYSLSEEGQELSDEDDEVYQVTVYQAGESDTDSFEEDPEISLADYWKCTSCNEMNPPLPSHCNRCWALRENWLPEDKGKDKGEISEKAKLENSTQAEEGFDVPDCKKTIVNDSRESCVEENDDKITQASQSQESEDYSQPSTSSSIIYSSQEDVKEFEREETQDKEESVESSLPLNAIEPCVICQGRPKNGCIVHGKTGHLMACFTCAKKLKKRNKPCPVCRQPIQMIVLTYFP
# Beta cell apopt: beta cell apoptosis inhibition; AID 435005; protection from apoptosis, % (test concentration not listed); INS-1E cytokine-induced death, ATP luminescence, 48 h; percent of positive-control rescue, neutral wells zero; 300,000 compounds, 0.8% hits;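 active = Every replicate reaches about 75%, or at least half do and their mean reaches it too, limit read from the data; inconclusive = At least half of replicates reach the limit but their mean does not; inactive = Under half of replicates reach the limit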;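 note: 0% = cytokine-treated negative control wells and 100% = positive control rescue; higher means more ATP so stronger rescue from cytokine killing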
# Mdm2-MdmX conf: human Mdm2/MdmX binding inhibition, confirmed; 10,000 compounds, 55% hits; shares compounds with Mdm2-MdmX inh; luminescent assay; AID 489028; inhibition, % at 8 µM; in the data active = inhibition above about 40%
# Full FLuc ctr: full-length luciferase inhibition in Mdm2/MdmX counter-screen | 6,200 compounds, 77% hits | inhibition, % at 8 µM | shares compounds with Mdm2-MdmX inh | AID 504607 | SaOS-2 full-length luciferase counterscreen, luminescence;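 active = mean inhibition at 8 µM reaching about 37%, which flags the compound as non-specific, limit read from the data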;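 note: p53-null SaOS-2 cells with luciferase driven by a doxycycline-inducible promoter; compound on cells about two nights before reading with doxycycline added after day one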
# * hit, by the source's call; ? = inconclusive; / = not tested or not shown.
SMILES,MPTP block,GRIN3A LBD mod,Gli-Sufu antag,CSC inhib,Mdm2-MdmX inh,Beta cell apopt,Mdm2-MdmX conf,Full FLuc ctr
Cc1cccc(NC2=Nc3ccccc3N3C2=Nc2c(c(C)nn2-c2ccccc2)C3c2ccc(O)c(O)c2)c1 (stereo not given),3,22*,4,100*,78*,14,39,50*
CCOc1ccc(OCC)c(NC(=O)CN2CCN(c3cccc(C)c3)C(C)C2)c1 (stereo not given),2,-1,-7,-16,53*,18,64*,46*
Cc1cccc(N2CCN(C(=O)c3cccc(N4CCCC4=O)c3)C(C)C2)c1 (stereo not given),1,-1,6,-4,55*,7,60*,50*
CCN1CCN(CCCNC(=O)c2ccc(/C=C3/Sc4ccccc4N(Cc4ccccc4F)C3=O)cc2)CC1,-3,-3,2,104*,94*,4,74*,24
N#CCCn1cc(C(=O)CN2C(=O)NC3(CCc4ccccc43)C2=O)c2ccccc21 (stereo not given),-2,/,/,/,/,/,/,/
COc1ccc(C)c2sc(N(CCN(C)C)C(=O)/C=C/c3cccs3)nc12,1,9,-11,-34,65*,7,27,/
CCN(CC)c1ccc(C(=O)NNC(=O)C2CCN(c3ncnc4sc(C)c(C)c34)CC2)cc1,1,/,/,/,/,/,/,/
COc1ccc(-c2cc(-c3ccccc3)c(C#N)c(SCC(=O)Nc3ncc(C)s3)n2)cc1,4,-6,-2,/,27,/,/,/
COc1cc(C(=O)O/N=C(\N)c2ccc([N+](=O)[O-])cc2)cc(OC)c1OC,1,1,-1,-3,75*,11,36,95*
COc1cc(OC)cc(C(=O)NC(=S)NNC(=O)c2cnccn2)c1,0,-9,3,106*,60*,85*,34,/
O=C(Nc1ccc2oc(-c3ccc4ccccc4c3)nc2c1)c1ccc2c(c1)OCCO2,3,10*,-57,22,80*,49,-2,/
O=C(Nc1ccc(Cl)cc1)N[C@@H]1CC[C@H](CCNS(=O)(=O)c2ccccc2F)O[C@@H]1CO,1,/,/,/,/,/,/,/
COc1ncc(-c2ccc3c(c2)S(=O)(=O)c2cccc(C(=O)O)c2C3=O)cn1,-2,2,-5,-13,13,-1,/,/
CCC(=O)Oc1ccc2ccccc2c1CNC(=O)c1ccccc1,5,3,4,-4,55*,-5,19,/
COC(=O)c1ccc(Sc2nnnn2-c2ccccc2)c([N+](=O)[O-])c1,0,0,17,4,68*,-27,49*,23
CC(=O)OCCNc1cc(Sc2nc3ccccc3[nH]2)c2nonc2c1[N+](=O)[O-],0,-16,-9,41,/,1,/,/
COc1ccc(-c2oc(=O)c3cc(OC)c(OC)cc3c2/C=C/c2ccc(F)cc2)cc1,1,-1,14,-25,29,2,/,/
Cn1c(=O)c2c(ncn2CCOc2ccc(F)cc2)n(C)c1=O,-1,-1,1,3,5,-1,/,/
CC(C)CN(C#N)c1nc(N2CCOCC2)nc(N2CCOCC2)n1,-1,0,1,10,51*,-4,38,70*
CCCC(=O)Nc1cccc(NC(=O)Cc2ccc(Cl)cc2)c1,2,/,/,/,/,/,/,/
O=C1NC2(CCN(Cc3ccccc3)CC2)Oc2ccccc21,0,-2,-2,/,15,3,/,/
Cc1cccc2cc(CN(Cc3ccccc3)C(=S)NCCCN(C)C)c(=O)[nH]c12,4,2,31,2,31,-5,/,/
COc1ccc(NC(=S)NCc2ccccc2)c(OC)c1,-1,-1,-3,-8,7,/,/,/
CSc1ccc(CCNS(=O)(=O)c2csc(C(N)=O)c2)cc1,-1,0,-14,-4,-1,0,/,/
Cc1cccc2cc(C#N)c(SCC(=O)NNC(=O)Cc3ccccc3)nc12,0,-2,-3,-7,78*,0,-2,/
SMILES,MPTP block,GRIN3A LBD mod,Gli-Sufu antag,CSC inhib,Mdm2-MdmX inh,Beta cell apopt,Mdm2-MdmX conf,Full FLuc ctr
Cc1nc2c(-c3ccc(F)cc3)cnn2c(N)c1-c1ccc(F)cc1,-2,8,32,21,61*,5,47*,144*
COc1ccc(CN2C(=O)C(CC(=O)NCc3cccs3)CC(C(=O)N(C(C)C)C(C)C)=C2C)cc1 (stereo not given),0,/,/,/,/,/,/,/
CC(=O)CSc1nc(N)c(C#N)c(-c2cccs2)c1C#N,0,-2,-10,-2,52*,8,37,41*
Cc1ccc(S(=O)(=O)NC(CC(C)C)C(=O)NCC(C)(C)N2CCOCC2)cc1 (stereo not given),-1,1,1,-6,-4,4,/,/
CC(=O)NS(=O)(=O)c1ccc(NC(=O)c2cccc3ccccc23)cc1,2,0,-6,-11,2,-1,/,/
COc1ccc(CNC(=O)C(c2ccc(C)cc2)N(Cc2cccs2)C(=O)c2ccc3c(c2)OCCO3)cc1 (stereo not given),1,-1,0,15,75*,4,75*,60*
FC(F)(F)c1cc(CCN2CCNC[C@@H]2CC2CCCCC2)cc(C(F)(F)F)c1,-1,4,-10,/,100*,3,19,/
Cn1nccc1C(=O)NC(=S)Nc1sc2c(c1C#N)CCCCC2,2,1,-37,20,-29,-8,/,/
O=C(CNc1ccccc1)N/N=C/c1c(O)ccc2ccccc12,6,20*,-4,57,84*,84*,79*,27
O=C(CCN1C(=O)/C(=C/c2ccc(F)cc2)SC1=S)NCCc1ccc(O)cc1,7,16*,-3,53,87*,-20,66*,42*
CC1=C(C(=O)N(C)C)CC(CC(=O)NCc2cccs2)C(=O)N1Cc1ccc(F)cc1 (stereo not given),1,/,/,/,/,/,/,/
COc1cccc(N2CCN(C(=O)c3ccc(CS(=O)c4ccccc4Cl)o3)CC2)c1 (stereo not given),-2,1,44,52,70*,21,51*,102*
CSc1ccc(S(=O)(=O)N2c3ccccc3CC2C)cc1 (stereo not given),1,2,1,39,53*,6,54*,65*
COc1ncc(-c2ccc3c(c2)S(=O)(=O)c2cccc(C(=O)NCc4ccco4)c2C3=O)cn1,0,0,33,-6,53*,-2,20,/
Cc1ccc(/C=C/c2ccc3cccc(O)c3n2)s1,0,-6,-50,40,-97,9,/,/
